The campaign covered roughly 420,000 compounds. About 64,000 (15%) were called active. Not shown: some 27% with an inconclusive outcome. Calls come from the whole dose curve; as a rule, active = well fitted inhibition curve with a large enough effect; inconclusive = small, poorly fitted or top-dose-only effect; inactive = flat fitted curve, though single readings scatter. These entries were drawn from the full list.
Test: qHTS for Inhibitors of human tyrosyl-DNA phosphodiesterase 1 (TDP1): qHTS in cells in absence of CPT; note: nearly all actives have a fitted effect of over 55% in size
Details: DT40 Tdp1-/- hTDP1 cells, no CPT, ATP luminescence, 48 h; activity change, negative = growth inhibition: at 46.2 µM (top of the series)
How it was run: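 DT40 Tdp1-/-;hTDP1 cells, no CPT (DMSO vehicle only), 400 cells/well; compounds pin-transferred; ≥48 hr, 37 °C; CellTiter-Glo 30 min RT dark, luminescence read.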
% is set by controls: 0 for no effect and ±100 for the full control effect; potency is the fitted concentration of half-maximal effect.

| Structure (SMILES) | activity change, negative = growth inhibition | Potency |
| --- | --- | --- |
| COc1ccccc1NC(=O)c1cc(Cl)nc2ccccc12 | 4.16% (inactive) | – |
| COc1ccc(-c2[nH]ncc2CN(C)Cc2c(C)n[nH]c2C)c(OC)c1 | 2.69% (inactive) | – |
| Cc1ccc(C)c(NC(=S)NCC(c2cccnc2)N2CCOCC2)c1 (stereo unspecified) | -12.6% (inactive) | – |
| CNS(=O)(=O)c1cnccc1N1CCN(c2cccc(C)c2)CC1 | 8.13% (inactive) | – |
| O=C(COC(=O)c1n[nH]c2ccccc12)Nc1ccccc1Br | -17.5% (inactive) | – |
| O=C(Cn1cnc2c(OCc3ccccc3)ncnc21)NCCCn1ccnc1 | -4.68% (inactive) | – |
| CN(c1ccccc1)c1nc(N)c([N+](=O)[O-])c(NCc2ccco2)n1 | -21.3% (inactive) | – |
| COc1ccc(NC(=O)c2cnc(NS(=O)(=O)c3ccccc3)nc2)cc1 | -14.2% (inactive) | – |
| COc1ccc(N=Nc2c(-c3ccc(OC)cc3)[nH]oc2=O)cc1 | -12.5% (inactive) | – |
| O=C(Nc1cccc(-c2nc3ccccc3o2)c1)c1cccc(Br)c1 | – | 20.6 µM (active) |
| O=C(NOCc1ccccc1)c1cccc([N+](=O)[O-])c1 | -4.33% (inactive) | – |
| CC(C)NC(=O)C(=O)NCCN1CCN(S(=O)(=O)c2ccc(Cl)cc2)CC1 | -1.35% (inactive) | – |
| CSc1nc(-c2ccc(F)cc2)nc2c1Cc1c(CO)cnc(C)c1O2 | -1.83% (inactive) | – |
| COC(=O)c1ccc2ccccc2c1OC1OC(CO)C(O)C(O)C1NC(C)=O (stereo unspecified) | -14.3% (inactive) | – |
| CCOc1ccc(S(=O)(=O)NCC2CCCO2)cc1 (stereo unspecified) | -16% (inactive) | – |
| CCCOc1ccc2c3c(c(=O)oc2c1OCCC)CCC3 | – | 23.1 µM (active) |
| O=C(/C=C/c1ccco1)Nc1cccc(-c2nc3ccccc3[nH]2)c1 | – | 23.1 µM (active) |
| CCOCc1nnc(NC(=O)CSc2ccc(C)cc2)s1 | -19.2% (inactive) | – |
| Cc1sc2ncnc(N3CCC(C(=O)Nc4nc5ccc(Cl)cc5s4)CC3)c2c1C | – | 7.31 µM (active) |
| N#CCC(=O)N/N=C/c1cn(Cc2ccc3ccccc3c2)c2ccccc12 | – | 14.6 µM (active) |
| CCOc1ccccc1C(=O)NCC(c1ccc(N(C)C)cc1)N1CCCC1 (stereo unspecified) | -76.7% (inactive) | – |
| O=C(CSC(=S)N1CCCCC1)c1c(F)cccc1F | – | 8.2 µM (active) |
| COC(=O)C1(O)CC(C(C)C)=NN1C(=O)c1ccc(Cl)cc1 (stereo unspecified) | -9.27% (inactive) | – |
| O=C(Nc1ccc2ccccc2c1)/C(=C\c1ccc2c(c1)OCO2)NC(=O)c1ccco1 | -4.08% (inactive) | – |

| Structure (SMILES) | activity change, negative = growth inhibition | Potency |
| --- | --- | --- |
| COC(=O)c1c(OCc2ccc(F)cc2)cc(=O)n2c1CCN(Cc1ccc3cccnc3c1)CC2 | -16.2% (inactive) | – |
| O=C(NN1C(=O)C2C3C=CC(O3)C2C1=O)c1ccncc1 (stereo unspecified) | 3.7% (inactive) | – |
| Cc1ccccc1C(=O)NC(=S)Nc1ccc(N2CCN(C(=O)c3ccccc3)CC2)cc1 | – | 10.3 µM (active) |
| O=C(CCn1ccc([N+](=O)[O-])n1)Nc1nccs1 | -0.635% (inactive) | – |
| CC(NC(=O)COC(=O)c1ccc2c(c1)OCO2)c1ccccc1 (stereo unspecified) | 2.55% (inactive) | – |
| CSCCC(NC(=O)COc1ccccc1)C(=O)N1CCN(c2cccc(C(F)(F)F)c2)CC1 (stereo unspecified) | – | 13 µM (active) |
| CC[C@]12c3[nH]c4cc(CCC(=O)N(C)C)ccc4c3CCN1C(=O)[C@@H](CC(=O)NCCCN(C)C)C[C@@H]2C(=O)N1CCN(C(=O)c2ccco2)CC1 | -4.3% (inactive) | – |
| CCC(C)(C)c1ccc(OCC(=O)N(C)C)c(C(C)(C)CC)c1 | – | 18.4 µM (active) |
| CCOC(=O)N1CCC(N2CCOc3ccc(CN4CCC(O)(c5cccnc5)CC4)cc3C2)CC1 | -21.8% (inactive) | – |
| CC(C)n1c(C(O)c2ccccc2)nc2ccccc21 (stereo unspecified) | -4.93% (inactive) | – |
| O=C(NCc1ccccc1)C1c2ccccc2OCC(=O)N1C1CC1 (stereo unspecified) | -11.1% (inactive) | – |
| Cc1ccsc1-c1cc(C(=O)O)c2c(ccc3ccccc32)n1 | 5.58% (inactive) | – |
| COC(=O)Cc1ccc(NC(=S)NCc2ccccc2)cc1 | -29.3% (inactive) | – |
| CN1C(=O)/C(=C/c2ccco2)SC1=Nc1cccc(C(=O)O)c1 | -0.247% (inactive) | – |
| CC1(C)CC(=O)C=C(c2cccc3c2Oc2ccccc2S3)C1 | -28% (inactive) | – |
| Cc1ccc(C(=O)Nc2nnc(-c3ccncc3)s2)o1 | – | inactive |
| CC(C)(C)NC(=O)CSc1nnc(NC(=O)CCc2ccccc2)s1 | -17.3% (inactive) | – |
| CCN(CC)c1ccc(/C=C/c2c(C)cnc3ccc(C)cc23)cc1 | – | 20 µM (active) |
| Cc1cc(Br)ccc1NC(=O)Cn1cnc2sc(C)c(S(=O)(=O)N3CCN(C)CC3)c2c1=O | 1.29% (inactive) | – |
| CCOC(=O)C1(C)NC(c2ccco2)C2C(=O)N(c3ccccc3)C(=O)C21 (stereo unspecified) | 4.49% (inactive) | – |
| O=S(=O)(c1cccc(-c2nnc3n2CCCCC3)c1)N1CCOCC1 | -7.8% (inactive) | – |
| CCOc1cc(-c2cc(-c3ccc(NC(C)=O)cc3)nc(N)c2C#N)ccc1O | – | 20.6 µM (active) |
| CS(=O)(=O)N(CC(=O)NC1CCCC1)Cc1ccc(F)cc1 | -6.2% (inactive) | – |
| Cc1cccc(-n2ncc(C(=O)N3CCN(c4ccc(Cl)cc4)CC3)c2C2CCN(C(=O)OC(C)(C)C)CC2)c1 | – | 9.2 µM (active) |

| Structure (SMILES) | activity change, negative = growth inhibition | Potency |
| --- | --- | --- |
| O=C(O)C1=C(C(=O)O)C2CCC1C2 | 7.41% (inactive) | – |
| O=C(NCCCn1ccnc1)c1ccccc1F | -2.13% (inactive) | – |
| CCOC(=O)CCCNC(=O)CN1C(=O)NC(CCc2ccccc2)C1=O (stereo unspecified) | 1.07% (inactive) | – |
| O=C(N/N=C/c1ccccc1O)/C(=C/c1ccccc1)CCO | – | 5.17 µM (active) |
| COc1ccccc1C(=O)NCC(=O)OCC(=O)Nc1nnc(-c2ccccc2)o1 | 0.346% (inactive) | – |
| Cc1cc(=O)oc(C)c1C(=O)NCc1ccc(F)cc1 | 1.68% (inactive) | – |
| CCOC(=O)c1sc(NC(=O)CSc2ncccn2)c(C#N)c1C | -16% (inactive) | – |
| O=c1[nH]c(-c2ccccc2)c(-c2ccccc2)[nH]1 | -27.8% (inactive) | – |
| Cc1c(Cl)cccc1NC(=O)NCCCN1CCCC1=O | 19.6% (inactive) | – |
| CCOC(=O)N1CCN(C(=O)c2cc3c(ccc4ccccc43)oc2=O)CC1 | -24.1% (inactive) | – |
| CC(=O)NC12CC3CC(C1)CC(C(=O)N1CCN(C(=O)c4ccco4)CC1)(C3)C2 | 22.3% (inactive) | – |
| Cc1cc(Cl)c(S(=O)(=O)Nc2ccc3c(c2)OCCO3)cc1OCC(N)=O | -29.7% (inactive) | – |
| CCN1CCN(CCCNC(=O)c2ccc3c(c2)sc2nc(-c4ccc(OC)cc4)cn23)CC1 | – | 1.3 µM (active) |
| CC(=O)CSc1nnc(CSc2ncccn2)n1C1CCCCC1 | -0.234% (inactive) | – |
| O=C(Cc1ccc(Cl)cc1)Nc1ccc2nn(-c3ccc(Cl)cc3)nc2c1 | -8% (inactive) | – |
| COCCNc1ncnc2ccc(-c3ccccc3CN(C)C)cc12 | -13.2% (inactive) | – |
| COc1ccccc1CNC(=O)c1ccc(NC(=O)N2CC(C)Sc3ccccc32)cc1 (stereo unspecified) | – | 23.1 µM (active) |
| CC(=O)Oc1ccc(C(C)=O)c2c1OCCO2 | -8.77% (inactive) | – |
| Cc1ccc(NN=Nc2nc3c([nH]2)c(=O)n(C)c(=O)n3C)cc1 | -24.2% (inactive) | – |
| CCC1CO/C(=C(\C(=C(Cl)Cl)N2CCOCC2)[N+](=O)[O-])N1 (stereo unspecified) | 8.25% (inactive) | – |
| COc1ccc(Cl)cc1NC(=O)CN1CCN(C(=O)N2CCOCC2)CC1 | -16.6% (inactive) | – |
| CCN(CC)CC(=O)c1c[nH]c2ccc(OC)cc12 | -1.44% (inactive) | – |
| Cc1ccc(S(=O)(=O)N2CCN(C(=O)COC(=O)/C=C/c3cccc(Cl)c3)CC2)c(C)c1 | – | 23.1 µM (active) |

— PubChem BioAssay AID686978 (National Center for Advancing Translational Sciences (NCATS), 2013)
